# Laboratory results reported in PubChem BioAssay (NCI).
# Compounds without any hit were thinned out: in the full panel of roughly 83,000, 20% have a hit.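 Cells were grown in 96-well plates and exposed to the test compound at a single concentration for 48 hours; results are reported as percent growth, with values below 10 considered active.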 Unmarked numbers belong to inactive results. The source made the active and inactive calls.
# System: U251 CNS
# Test: NCI-60 one-dose screen, 48 h (100 = growth as untreated, 0 = no growth, -100 = all killed)
# Conditions: 10 µM
row,SMILES,growth
1,Cc1ccc(C(=O)NCCCNc2nc(Nc3ccc(N4CCN(C)CC4)cc3)nc3ccsc23)cc1,18.5%
2,O=C(c1ccc(-n2c(=O)[nH]c3ccccc3c2=O)cc1)N1CCOCC1,105%
3,O=S(=O)(c1ccc(Cl)cc1)c1nc(-c2ccccc2)oc1S(=O)(=O)c1ccc(Cl)cc1,79.9%
4,Cc1ccc(C(C)C)cc1NC(=O)c1ccccc1N(C)C,87.6%
5,COc1ccc2[nH]c(O)c(N=NC(=O)COc3ccc(NC(=O)Nc4ccc(Cl)c(Cl)c4)cc3)c2c1,-94.2% (active)
6,COc1cccc(-c2nn(-c3ccccc3)cc2-c2ccnc(NCCCNC(=O)Nc3ccc(F)cc3)c2)c1,8.94% (active)
7,CN1CCN(c2ccc(Nc3nc(NCCCNC(=O)c4ccc(F)cc4)c4sccc4n3)cc2)CC1,19.7%
8,CC1(C)CC[C@]2(C(=O)Nc3ccccc3)CC[C@]3(C)C(=CC[C@@H]4[C@@]5(C)CC[C@H](N)C(C)(C)[C@@H]5CC[C@]43C)[C@H]2C1,-47.5% (active)
9,C[C@H]1[C@H](C)CC[C@]2(COC(=O)CCC(=O)NCC#CCN3CCNCC3)CC[C@]3(C)C(=CC[C@@H]4[C@@]5(C)CCCNC(C)(C)[C@@H]5CC[C@]43C)[C@H]12,14.7%
10,O=C(Nc1ccncc1)c1ccc(-n2c(=O)[nH]c3ccccc3c2=O)cc1,99.7%
11,Cc1ccc(C(C)C)cc1NC(=O)c1ccccc1O,41%
12,CCCS(=O)(=O)c1oc(-c2ccc(F)cc2)nc1S(=O)(=O)c1ccc(F)cc1,31.7%
